Source: PubChem BioAssay (NCI)
This is part of a sample that, as a whole, favours compounds with a hit. Of some 83,000 tested, about 20% had one in any assay.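 96-well plates, one dose, 48 hours. Percent growth reported; active if below 10.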 Unmarked numbers belong to inactive results. Activity calls are given as the source filed them.

Assays:
Assay in all cases: NCI-60 one-dose screen, 48 h (100 = growth as untreated, 0 = no growth, -100 = all killed)
Details in all cases: 10 µM unless noted
SK-MEL-2 melanoma = test system: SK-MEL-2 melanoma
EKVX NSCLC = test system: EKVX NSCLC
SN12C renal = test system: SN12C renal
UO-31 renal = test system: UO-31 renal
TK-10 renal = test system: TK-10 renal
ACHN renal = test system: ACHN renal
CAKI-1 renal = test system: CAKI-1 renal
A498 renal = test system: A498 renal
CCRF-CEM leukemia = test system: CCRF-CEM leukemia
MOLT-4 leukemia = test system: MOLT-4 leukemia
SR leukemia = test system: SR leukemia
RPMI-8226 leukemia = test system: RPMI-8226 leukemia
OVCAR-8 ovarian = test system: OVCAR-8 ovarian
OVCAR-5 ovarian = test system: OVCAR-5 ovarian
OVCAR-4 ovarian = test system: OVCAR-4 ovarian
SK-OV-3 ovarian = test system: SK-OV-3 ovarian
OVCAR-3 ovarian = test system: OVCAR-3 ovarian
HS 578T breast = test system: HS 578T breast
NCI/ADR-RES ovarian = test system: NCI/ADR-RES ovarian
IGROV1 ovarian = test system: IGROV1 ovarian

SMILES	growth (SK-MEL-2 melanoma)	growth (EKVX NSCLC)	growth (SN12C renal)	growth (UO-31 renal)	growth (TK-10 renal)	growth (ACHN renal)	growth (CAKI-1 renal)	growth (A498 renal)	growth (CCRF-CEM leukemia)	growth (MOLT-4 leukemia)	growth (SR leukemia)	growth (RPMI-8226 leukemia)	growth (OVCAR-8 ovarian)	growth (OVCAR-5 ovarian)	growth (OVCAR-4 ovarian)	growth (SK-OV-3 ovarian)	growth (OVCAR-3 ovarian)	growth (HS 578T breast)	growth (NCI/ADR-RES ovarian)	growth (IGROV1 ovarian)
CCOC(=O)c1c2c(n3ccc(NC(=O)CCN4CCCCC4)cc13)C(=O)c1ncccc1C2=O	52.1%	67.9%	30.2%	10.3%	54%	-52.5% (active)	16.9%	58.5%	-22.9% (active)	-25.9% (active)	-46.6% (active)	-6.64% (active)	-27% (active)	-58.9% (active)	-13.5% (active)	26.2%	-10.9% (active)	40.2%	36.8%	
COc1cnc2c(c1)C(=O)c1c-2n(CCCN2CCN(C)CC2)c(=O)c2cc([N+](=O)[O-])ccc12	-14.2% (active)	-43.8% (active)	-57.7% (active)	-86.6% (active)	-89.7% (active)	-94.5% (active)	-91.4% (active)	-95.9% (active)	-27.3% (active)	-23.2% (active)	-23.6% (active)	-41.6% (active)	-21.9% (active)	111%	-81.7% (active)	86.6%	-84.6% (active)	94.8%	-2.68% (active)	
CCCC(=O)Oc1ccc(/C(=C(/CC)Cc2ccccc2)c2ccc(OCCN3CCCC3)cc2)cc1	103%	81.4%	99.4%	66.5%	87.8%	87.3%	85.2%	71.9%	84.4%	51.6%	1.36% (active)	33.3%	96.4%	84.2%	68.4%	97%	74.1%	82.7%	69.9%	
CC/C=C\C[C@H](O)C/C=C1/C(=O)C=C[C@@H]1C/C=C\CCCC(=O)OC(C)C	-21.3% (active)	15.9%	-16.3% (active)	-72.6% (active)	-3.87% (active)	-79.1% (active)	9.27% (active)	77.7%	-28.8% (active)	-24.5% (active)	-27% (active)	-21.6% (active)	5.63% (active)	9.35% (active)	23.3%	16.4%	-39.6% (active)		6.4% (active)	-2.92% (active)
O=C([C@@H](COCc1ccccc1)N1C(=O)[C@@H](N2C(=O)OC[C@@H]2c2ccccc2)[C@H]1/C=C/c1ccccc1)N1CCC(CCN2CCCCC2)CC1	71.7%	93.1%	83.4%	69.3%	59.8%	99%	99.9%	50.1%	95.4%	62.8%	30.9%	65.2%	98.6%	102%	86.8%	86.6%	91.5%	90.8%	95.4%	84.1%
C=C1C(=O)O[C@H]2[C@H]1CC/C(Cn1cc(Cn3ccc4ccccc43)nn1)=C\CC[C@@]1(C)O[C@@H]21	61.5%	58.6%	39.8%	-77.2% (active)	16.8%	-52.9% (active)	18.3%	74.3%	-18.6% (active)	-8.31% (active)	-18.4% (active)	-34.6% (active)	11%	71.5%	45.4%	101%	-59.7% (active)	69.4%	77.9%	47.8%
c1ccc(Sc2ncnc3ccccc23)cc1	44.3%	84.2%	69%	52.7%	96.5%	90.9%	65.5%	82%	48.5%	38%	25.5%	20.9%	82.1%	98.4%	76%	112%	71.2%	77.9%	83.5%	77.9%
CCCCCCCCCC(=O)Oc1ccc(/C(=C(/C)Cc2cccc(OC)c2)c2ccc(OCCN(C)C)cc2)cc1	107%	94.7%	99.2%	92.5%	109%	110%	102%	95.8%	103%	115%	106%	106%	108%	101%	115%	113%	109%		98.4%	110%
C=C1C(=O)O[C@H]2[C@H]1CC/C(Cn1cc(Cc3c[nH]c4ccccc34)nn1)=C\CC[C@@]1(C)O[C@@H]21	51.2%	53.6%	39.4%	-71.1% (active)	14.7%	-36.1% (active)	31.7%	64.3%	-17.1% (active)	-1.1% (active)	-5.78% (active)	-26% (active)	0.832% (active)	76.2%	43.8%	97.1%	-28.3% (active)	73.5%	85.8%	40.2%
C/C(=C(/c1ccc(O)cc1)c1ccc(Cl)cc1)c1ccccc1	-85.1% (active)	-81% (active)	-90.5% (active)	-100% (active)	-63.7% (active)	-92.3% (active)	-54.2% (active)	-55.1% (active)	-61.2% (active)	-29.5% (active)	-27.9% (active)	-45.9% (active)	-53% (active)	-85.3% (active)	-97.4% (active)	-85.6% (active)	-92.5% (active)	-37.6% (active)	-71% (active)	-73.1% (active)
CNCc1cccc2c1OCCOCCOCCN(C)S(=O)(=O)c1ccc(cc1)-c1cnc(N)c(n1)C(=O)N2	56.7%	43.6%	37%	36.5%	53.3%	22.1%	44.6%	36.7%	-23.6% (active)	0.352% (active)	-35% (active)	44.6%	52.9%	160%	72.8%	19.4%	42.8%	56.9%	80.1%	
Cc1nc2sc(C(=O)Nc3cccc4c3OCCO4)c(N)c2cc1C(C)O (stereo unspecified)	17.1%	35.1%	40.4%	44.3%	55.7%	44.8%	40.9%	-4.54% (active)	19.3%	28.2%	26.4%	26.5%	49.5%	73.7%	69.4%	-11.4% (active)	7.73% (active)		31%	49%
COc1cccc(-c2nc3sccn3c2-c2ccnc(NCCCNS(=O)(=O)c3ccccc3)c2)c1	27.4%	42.7%	31.4%	9.36% (active)	88.2%	26.9%	27.8%	57.9%	12.3%	14.1%	53.7%	-17.4% (active)	17.6%	92%	27.6%	79.2%	38.7%		12.7%	39.6%
CS(=O)(=O)c1ccc(-c2cnc3ccc(-c4cccc(S(C)(=O)=O)c4)nn23)cc1	48.3%	67.5%	46.8%	24.2%	40%	22.4%	23.2%	-15.6% (active)	18.4%	0.943% (active)	21.1%	18.8%	53.1%	44.2%	72.8%	43.4%	33.3%		80.9%	14%
COC1/C=C\OC2(C)Oc3c(C)c(O)c4c(O)c(c(CN(C)CCO)c(O)c4c3C2=O)NC(=O)/C(C)=C\C=C/C(C)C(O)C(C)C(O)C(C)C(OC(C)=O)C1C (stereo unspecified)	105%	95.1%	105%	80.3%	114%	103%	68.5%	115%	98.3%	112%	91.2%	86.4%	90.7%	91.7%	84.5%	96.6%	111%	104%	103%	95.9%
